This is an account of results in a collection of fitness landscapes (doi:10.1016/j.celrep.2020.107928).

B1: Caulobacter ParB omega fusion; a variant is named by its letters at X, in order, B8GW30 (parent)
chain: MESVVVGEPGMSEGRRGLGRGLSALLGEVDAAPAQAPGEQLGGSREAPIEILQRNPDQPRRTFREEDLEDLSNSIREKGVLQPILVRPSPDTAGEYQIVAGERAWRAAQRAGLKTVPIMVRELDDLAVLEIGIIENVQRADLNVLEEALSYKVLMEKFERTQENIAQTIGKSXSHVANXMRLLXLPDEVQSYLVSGELTAXHARAIAAAADPVALAKQIIEGGLSVRETEALARKAPNLSAGKSKGGRPPRVKDTDTQALESDLSSVLGLDVSIDHRGSTGTLTITYATLEQLDDLCNRLTRGI

Over roughly 81,000 sequences, “one-hybrid fitness for binding NBS DNA” has its median near -0.1; the highest 2% begin near 0.36. Only a selection was taken, and the highest values are over-represented in it overall.

Variants of B1 are the subject of this experiment. Briefly: one-hybrid fitness for binding NBS DNA (the Noc-binding site; scaled: cognate 1, non-cognate 0); higher = stronger binding. The following applies: with NBS DNA site. Summed up:
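Fitness is the rescaled log change in variant-to-wild-type read ratio, measured by Illumina sequencing of plasmids before and after bacterial one-hybrid selection. The scale puts cognate at 1 and non-cognate at 0. Selection of Caulobacter ParB libraries, four specificity codons randomised, took place in E. coli USO with a HIS3 reporter, site 19 bp from the promoter, over 48 hours at 37°C on M9-minus-histidine with 0.1 mM IPTG and 5 mM 3-AT.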
For the variant LRQC, the “one-hybrid fitness for binding NBS DNA” value was at most 0.2. In the case of DWDT it was at most 0.2; in that of RASG, at most 0.2.

For RAST, the “one-hybrid fitness for binding NBS DNA” value was 0.405. In the case of RAIT it was 0.22; in that of WCGS, at most 0.2. The value for WSGA was at most 0.2; that for LRTY was at most 0.2.

Consider RLRH, for which the “one-hybrid fitness for binding NBS DNA” value was determined as 0.322. The value for RCIS was 0.281; that for RCRD was at most 0.2; that for RSIS was 0.203. In the case of RCYS it was 0.521. With RCDS, the “one-hybrid fitness for binding NBS DNA” value was at most 0.2. The value for RCRS was 0.661; that for RPRS was at most 0.2; that for RSYS was 0.409. For RLYS, the “one-hybrid fitness for binding NBS DNA” value was found to be 0.34. In the case of RLRS it was 0.541.

Regarding RSPS, the “one-hybrid fitness for binding NBS DNA” value is at most 0.2.

PGSA: the “one-hybrid fitness for binding NBS DNA” value is at most 0.2.

With INQF, the “one-hybrid fitness for binding NBS DNA” value is at most 0.2.

Regarding RCMW, the “one-hybrid fitness for binding NBS DNA” value is at most 0.2. The value for QPWY was at most 0.2; that for PDHS was at most 0.2. In the case of CDSD it was at most 0.2; in that of TLGI, at most 0.2. Consider NQER, for which the “one-hybrid fitness for binding NBS DNA” value is at most 0.2.

HRCR: the “one-hybrid fitness for binding NBS DNA” value is at most 0.2.

As for DVPR, the “one-hybrid fitness for binding NBS DNA” value is at most 0.2. Turning to LVEQ, the “one-hybrid fitness for binding NBS DNA” value was at most 0.2. The value for RSRS was 0.593; that for RMRN was 0.25; that for RSRN was at most 0.2.

Turning to RFRS, the “one-hybrid fitness for binding NBS DNA” value was found to be 0.446.

Consider RFYS, for which the “one-hybrid fitness for binding NBS DNA” value is at most 0.2. In the case of RFIS it was at most 0.2; in that of RMYS, 0.361. In the case of RSRD it was at most 0.2. The value for RMRS was 0.642.

With GATS, the “one-hybrid fitness for binding NBS DNA” value was at most 0.2. For FYHG, the “one-hybrid fitness for binding NBS DNA” value is at most 0.2. In the case of RQDG it was at most 0.2; in that of PLRC, at most 0.2; in that of MYHV, at most 0.2. Consider MNMN, for which the “one-hybrid fitness for binding NBS DNA” value was at most 0.2. The value for NSER was at most 0.2. Consider IPMG, for which the “one-hybrid fitness for binding NBS DNA” value is at most 0.2. On to MNVG, for which the “one-hybrid fitness for binding NBS DNA” value is at most 0.2. With YLLC, the “one-hybrid fitness for binding NBS DNA” value is at most 0.2. In the case of QMFR it was 0.431; in that of QMAR, 0.602; in that of QMFD, at most 0.2.

For the variant QMFS, the “one-hybrid fitness for binding NBS DNA” value worked out at 0.251.

Consider QMAP, for which the “one-hybrid fitness for binding NBS DNA” value is at most 0.2. The value for QMAN was at most 0.2; that for KGLV was at most 0.2; that for WVEH was at most 0.2.

QVVS: the “one-hybrid fitness for binding NBS DNA” value is at most 0.2. In the case of VVYG it was at most 0.2; in that of QRRL, 0.364; in that of QCNN, 0.208.

Turning to QRDD, the “one-hybrid fitness for binding NBS DNA” value was at most 0.2. In the case of QCNC it was at most 0.2. The value for QRDN was at most 0.2. For the variant QRDH, the “one-hybrid fitness for binding NBS DNA” value came out at 0.381.

For the variant QRDP, the “one-hybrid fitness for binding NBS DNA” value is at most 0.2. As to NRRH, the “one-hybrid fitness for binding NBS DNA” value was at most 0.2. The value for QRNC was 0.44; that for QRDC was 0.227.

On to QRNN, for which the “one-hybrid fitness for binding NBS DNA” value is 0.459. The value for QRRH was 0.779; that for WYLT was at most 0.2.

For the variant RDFR, the “one-hybrid fitness for binding NBS DNA” value was at most 0.2. Take EMRY: the “one-hybrid fitness for binding NBS DNA” value was at most 0.2.

As for KWVR, the “one-hybrid fitness for binding NBS DNA” value was at most 0.2. On to YLCS, for which the “one-hybrid fitness for binding NBS DNA” value was at most 0.2. On to TWCL, for which the “one-hybrid fitness for binding NBS DNA” value was at most 0.2. In the case of SYCN it was at most 0.2; in that of IVKG, at most 0.2. As for CWPS, the “one-hybrid fitness for binding NBS DNA” value is at most 0.2. In the case of QSNQ it was at most 0.2; in that of QRNP, 0.308.

As to QRDQ, the “one-hybrid fitness for binding NBS DNA” value came out at 0.215. QRWH: the “one-hybrid fitness for binding NBS DNA” value was 0.301. Regarding QRNM, the “one-hybrid fitness for binding NBS DNA” value worked out at 0.461. In the case of QRYH it was 0.486.

Consider QREH, for which the “one-hybrid fitness for binding NBS DNA” value came to 0.258. In the case of QRND it was 0.306; in that of QCNM, 0.224; in that of QRDM, at most 0.2. In the case of QRNH it was 0.598; in that of QRNQ, 0.439. Consider KICK, for which the “one-hybrid fitness for binding NBS DNA” value is at most 0.2.

For the variant QEKS, the “one-hybrid fitness for binding NBS DNA” value is at most 0.2.

For the variant LWPC, the “one-hybrid fitness for binding NBS DNA” value is at most 0.2. QDAY: the “one-hybrid fitness for binding NBS DNA” value was at most 0.2. For RGRV, the “one-hybrid fitness for binding NBS DNA” value was at most 0.2. In the case of KRVS, the “one-hybrid fitness for binding NBS DNA” value was 0.395. For KRVY, the “one-hybrid fitness for binding NBS DNA” value is at most 0.2. Regarding KRKD, the “one-hybrid fitness for binding NBS DNA” value was at most 0.2. Turning to KRKN, the “one-hybrid fitness for binding NBS DNA” value was 0.272. KRKM: the “one-hybrid fitness for binding NBS DNA” value was determined as 0.253. Consider KRKY, for which the “one-hybrid fitness for binding NBS DNA” value is 0.368. Turning to KRKP, the “one-hybrid fitness for binding NBS DNA” value is at most 0.2. The value for KRVD was at most 0.2. In the case of KRKS it was 0.536; in that of KRYY, at most 0.2; in that of KRVH, at most 0.2. On to KRKH, for which the “one-hybrid fitness for binding NBS DNA” value stood at 0.482. In the case of AKVL it was at most 0.2. Turning to ALSW, the “one-hybrid fitness for binding NBS DNA” value was at most 0.2.

As for HILV, the “one-hybrid fitness for binding NBS DNA” value is at most 0.2. Take LNQE: the “one-hybrid fitness for binding NBS DNA” value is at most 0.2. Regarding DNHT, the “one-hybrid fitness for binding NBS DNA” value was at most 0.2. Turning to YLSD, the “one-hybrid fitness for binding NBS DNA” value was at most 0.2. Turning to HLNK, the “one-hybrid fitness for binding NBS DNA” value is at most 0.2.

Take MSFM: the “one-hybrid fitness for binding NBS DNA” value was at most 0.2. For LRFR, the “one-hybrid fitness for binding NBS DNA” value is at most 0.2. In the case of TEAT it was at most 0.2.

For PRVW, the “one-hybrid fitness for binding NBS DNA” value is at most 0.2. Consider QRDW, for which the “one-hybrid fitness for binding NBS DNA” value is at most 0.2. The value for QPRW was at most 0.2. Consider QSRW, for which the “one-hybrid fitness for binding NBS DNA” value was determined as 0.254. For PRKW, the “one-hybrid fitness for binding NBS DNA” value amounted to 0.446.

Take QCRW: the “one-hybrid fitness for binding NBS DNA” value came to 0.371. As to QRRW, the “one-hybrid fitness for binding NBS DNA” value was 0.384.

Turning to QTRW, the “one-hybrid fitness for binding NBS DNA” value amounted to 0.417. The value for PRYW was at most 0.2; that for QRYW was 0.203.

For the variant QTDW, the “one-hybrid fitness for binding NBS DNA” value is at most 0.2. In the case of QTYW it was at most 0.2; in that of NMRT, at most 0.2.

Consider KSRN, for which the “one-hybrid fitness for binding NBS DNA” value was at most 0.2.

As for MPIT, the “one-hybrid fitness for binding NBS DNA” value is at most 0.2. As to SLCY, the “one-hybrid fitness for binding NBS DNA” value is at most 0.2. In the case of ADNG it was at most 0.2; in that of FLPR, at most 0.2. Consider QCKW, for which the “one-hybrid fitness for binding NBS DNA” value came out at 0.324. In the case of QSKW, the “one-hybrid fitness for binding NBS DNA” value stood at 0.279.

QTVW: the “one-hybrid fitness for binding NBS DNA” value is at most 0.2. Regarding QTKW, the “one-hybrid fitness for binding NBS DNA” value was 0.439. In the case of QRVW it was at most 0.2; in that of QRKW, 0.411; in that of NCCT, at most 0.2. In the case of PANC it was at most 0.2; in that of PYWD, at most 0.2; in that of QGMV, at most 0.2.

As to TIMA, the “one-hybrid fitness for binding NBS DNA” value was at most 0.2.

For FGDS, the “one-hybrid fitness for binding NBS DNA” value was at most 0.2. LKMV: the “one-hybrid fitness for binding NBS DNA” value is at most 0.2.

Turning to RMKY, the “one-hybrid fitness for binding NBS DNA” value is 0.311. The value for RIVR was 0.28; that for RGVR was at most 0.2; that for RMVR was 0.314. On to RAVR, for which the “one-hybrid fitness for binding NBS DNA” value is 0.277. In the case of RGKR, the “one-hybrid fitness for binding NBS DNA” value worked out at 0.38.
